Bioassay records (PubChem)
Rows were chosen to be rich in hits. Some 0.49% of all compounds tested hit in one or more screens of this group.
Tb PFK block: inhibitors of T. brucei phosphofructokinase | actives 0.17% (n = 330,000) | AID 485367 | T. brucei PFK, ADP-Glo luminescence | Potency, µM (top dose mostly 57.5 µM), inactives show at the highest dose activity, negative = inhibition, actives largely listed as inhibitors | O15648;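 further: potency means the concentration at half of the fitted maximal effect; 0% = uninhibited 1x PFK enzyme wells and -100% = no-enzyme wells; nearly all actives have a fitted effect of over 60% in size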
Target sequence (O15648 whole entry, looked up): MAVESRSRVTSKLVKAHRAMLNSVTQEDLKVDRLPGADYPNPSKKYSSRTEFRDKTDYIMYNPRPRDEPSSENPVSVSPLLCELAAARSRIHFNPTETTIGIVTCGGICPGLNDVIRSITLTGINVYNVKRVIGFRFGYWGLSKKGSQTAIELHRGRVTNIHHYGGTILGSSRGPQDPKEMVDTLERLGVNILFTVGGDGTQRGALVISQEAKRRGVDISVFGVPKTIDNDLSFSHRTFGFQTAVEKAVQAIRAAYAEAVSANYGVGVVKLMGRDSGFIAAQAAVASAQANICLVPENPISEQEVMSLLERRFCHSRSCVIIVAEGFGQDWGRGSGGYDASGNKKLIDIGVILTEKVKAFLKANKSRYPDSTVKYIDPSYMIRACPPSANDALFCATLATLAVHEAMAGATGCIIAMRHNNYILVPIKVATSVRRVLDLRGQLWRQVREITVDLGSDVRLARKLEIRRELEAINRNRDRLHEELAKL
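Luminescent ADP detection (ADP-Glo, two-step: ATP depletion then ADP-to-ATP conversion for luciferase) reported PFK activity after 45 min room-temperature reaction of 1.25 nM enzyme with 0.5 mM F6P and 0.1 mM ATP at pH 8.0.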
TCR activator: activates T cell receptor signaling. primary human leukocytes, anti-CD3, IL-2 HTRF, 48 h. 330,000 tested, under 10 active. Potency, µM (highest dose often 9.22 µM), for inactives: at the highest dose activation of IL-2 secretion, most hits filed as activators. AID 504894; further: % of control where 0% means no effect
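HTRF read-out of IL-2 secretion: europium cryptate donor excited at 320nm, d2 acceptor emission at 665nm. Cells were primary human leukocytes incubated 48 hr with compounds and a-CD3 beads, supplying TCR signal only.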
Chronic BCR inh: blocks chronic active B-cell receptor signaling; ABC-DLBCL IkBa-CBG/CBR reporter, luminescence ratio, 4 h; Potency, µM (series often up to 46.1 µM), without a hit: at the top dose activity change, negative = inhibition, usual class: inhibitors; actives 0.05% (n = 340,000); AID 493014; active means well fitted inhibition curve with a large enough effect in the signal ratio, with a control signal flat, not every such curve was filed as active; inconclusive means small, poorly fitted or top-dose-only effect, or effect the other way, or a change in a side signal; the % refers to the signal ratio;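 further: potency means the concentration at half of the fitted maximal effect; plate controls were basal doxycycline-induced cells for no effect and cells given 10 µM MG132 for full effect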
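TMD8 human ABC-DLBCL cells with doxycycline-inducible IκBα–green luciferase fusion and unfused red luciferase, in 0.5% FBS medium; compounds up to 46 uM, 4 h at 37C. Green/red luminescence ratio, filter-overlap corrected, fitted to concentration-response curves.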
S-ASM inh: human S-ASM enzyme inhibition. P17405. placental ASM, HMU-PC fluorogenic substrate, 60 min. Potency, µM (highest dose often 57.5 µM), for the others: at the top dose activity change, negative = inhibition, hits mostly inhibitors. actives 0.006% (n = 340,000); further: potency means the concentration at half of the fitted maximal effect
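HMU-PC0 cleavage (9 uM final) by human placental ASM, 60 min at 37 °C following 10 min compound exposure at RT; stopped at pH 10, fluorescence Ex 386/Em 447 nm.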
CCT modulator: modulators of cytosolic chaperonin (CCT/TRiC) activity. purified chaperonin ATPase assay, HTRF ADP detection, 30 min. activity change, % (test concentration not listed), hits read low. actives 0.3% (n = 360,000). AID 651819; in the data active means activity change below about -30%; further: on the % scale 0 is the no-effect control and ±100 the full control effect
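ATPase activity: ADP formed was measured by HTRF Transcreener (665/615 nm ratio) after 30 min at 37 deg C with 10 uM ATP. Compounds screened at one 76 uM concentration against 40 or 20 nM TRiC in Tris pH 7.4/KCl/MgCl2/DTT buffer.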
An asterisk follows results filed as active; [ ] = dose if it differs, or a comment. Unless noted, the call rests on the fitted dose curve; in most records, active means well fitted curve in the direction sought with a large enough effect; inconclusive means small, poorly fitted or top-dose-only effect, or another doubt; inactive means no such curve, though single readings can be large; an effect the other way counts as inactive or inconclusive.

Results for COC(=O)CN1C(=O)[C@H]2[C@@H](C3CC3)N3C(=O)CN(Cc4ccccn4)C(=O)[C@@]3(Cc3ccccc3)[C@H]2C1=O ?
Tb PFK block: 0%; TCR activator: 1%; Chronic BCR inh: -13%; S-ASM inh: -2%; CCT modulator: -40*

What do the screens show for `Cc1ccc(C(=O)CSC2=C(C#N)C(c3ccco3)C3=C(CC(C)(C)CC3=O)N2)cc1` (stereo unspecified)?
Tb PFK block: 2%; TCR activator: -5%; Chronic BCR inh: 0%; S-ASM inh: 85%; CCT modulator: -47*

How did Cn1cnnc1SCC(=O)Nc1cc(C(=O)O)cc(C(=O)O)c1 do in these assays?
Chronic BCR inh: 12%

What do the screens show for `CCCCNc1c(-c2cccc(-c3ccc(OC)cc3)c2)nc2ccc(C)cn12`?
Tb PFK block: -7%; TCR activator: -9%; Chronic BCR inh: inconclusive; S-ASM inh: 412%; CCT modulator: -35*

How did CCn1c(SCC(=O)N2CCC(C)CC2)nnc1-c1ccccc1O do in these assays?
Chronic BCR inh: -3%

What do the screens show for `COc1cccc(CSc2nc3ccccc3c3nc(CCn4c(C)nc5ccccc54)nn23)c1`?
Chronic BCR inh: 6%

How did CC(C)c1ccc(Nc2n[nH]c(=S)s2)cc1 do in these assays?
CCT modulator: -63*

How did Cc1cc2c(c(=O)n1-c1ccccc1)C1O[C@](c3ccsc3)(Cc3ccccc31)O2 do in these assays?
Tb PFK block: 0%[11.5 µM]; Chronic BCR inh: -2%[9.22 µM]

How did Cc1ccc(S(=O)(=O)Nc2ccc(O)c(Sc3ncn[nH]3)c2)cc1 do in these assays?
Tb PFK block: -2%; TCR activator: 3%; Chronic BCR inh: -6%; S-ASM inh: 2%; CCT modulator: -1

Results for COc1ccc(/C=C/C(=O)Nc2ccccc2C(=O)O)cc1OC ?
Tb PFK block: inconclusive; TCR activator: 2%; Chronic BCR inh: inconclusive; S-ASM inh: 8%

Results for Cc1ccc(Cl)c2sc(NC(=O)CS(=O)(=O)c3ccc(Cl)cc3)nc12 ?
Chronic BCR inh: -5%

What do the screens show for `COc1cc(C2C(=O)N(C3CCCCC3)CC(=O)N2C2CCCCC2)ccc1OC(C)C` (stereo unspecified)?
Chronic BCR inh: 2%

What do the screens show for `CCc1ccccc1NC(=S)N=Nc1c(O)n(C)c2ccc(S(=O)(=O)N3CCOCC3)cc12`?
Tb PFK block: -3%; TCR activator: -2%; Chronic BCR inh: 18µM*; S-ASM inh: -15%; CCT modulator: 0

Results for O=C(CCNC(=O)C1CCN(S(=O)(=O)c2ccccc2)CC1)NCc1ccc(Cl)cc1Cl ?
Tb PFK block: -2%; TCR activator: -3%; Chronic BCR inh: -1%; S-ASM inh: 5%; CCT modulator: -25

How did N#Cc1ccc(OCC(=O)NCC2COc3ccccc3O2)cc1 (stereo unspecified) do in these assays?
Tb PFK block: -5%; TCR activator: 3%; Chronic BCR inh: -1%; S-ASM inh: 1%; CCT modulator: -41*

What do the screens show for `Cc1ccc(N(CC(=O)NC2CCCCCC2)S(=O)(=O)c2c(C)nn(C)c2C)cc1`?
Tb PFK block: 0%; TCR activator: -4%; Chronic BCR inh: 5%; S-ASM inh: 2%; CCT modulator: -47*

How did Oc1ccc(CNc2cccc(C(F)(F)F)c2)c2cccnc12 do in these assays?
Tb PFK block: -4%; Chronic BCR inh: -3%

What do the screens show for `Cc1c(C#N)c2ncn(Cc3ccccn3)c(=O)c2n1-c1ccccc1`?
Tb PFK block: -1%; TCR activator: 5%; Chronic BCR inh: -8%; S-ASM inh: 5%; CCT modulator: -80*

How did CNC(=S)N1C2CCCC1CC(NC(=O)c1ccc(C)cc1)C2 (stereo unspecified) do in these assays?
S-ASM inh: -2%; CCT modulator: -48*

How did COc1ccc(NS(=O)(=O)c2ccc(-c3cnc(C4CC4)o3)cc2)cc1OC do in these assays?
Tb PFK block: 1%; TCR activator: 2%; Chronic BCR inh: inconclusive; S-ASM inh: 2%; CCT modulator: -66*

How did c1coc(-c2ccc3ncnc(NCc4cccs4)c3c2)c1 do in these assays?
Tb PFK block: -11%; Chronic BCR inh: inconclusive

How did O=S(=O)(NCC1OCCc2ccccc21)c1ccc(S(=O)(=O)N2CCOCC2)cc1 (stereo unspecified) do in these assays?
Tb PFK block: -2%; TCR activator: 2%; Chronic BCR inh: 2%; S-ASM inh: 3%; CCT modulator: -52*

What do the screens show for `Cc1cccc(NC(=O)c2cc(C)nc3ccccc23)c1`?
Tb PFK block: -14%; TCR activator: 0%; Chronic BCR inh: 2%; S-ASM inh: -3%; CCT modulator: -39*

Results for COc1ccccc1CN(Cc1c(Cl)cccc1Cl)S(=O)(=O)c1ccc(Br)cc1 ?
Chronic BCR inh: -1%

Results for O=c1c2ccccc2sn1-c1cccc(Cl)c1 ?
CCT modulator: -1

What do the screens show for `Cc1ccc(CCNC(=O)CS(=O)Cc2nc(-c3ccccc3Cl)oc2C)cc1` (stereo unspecified)?
Tb PFK block: 17%; TCR activator: 15%; Chronic BCR inh: 1%; S-ASM inh: -1%; CCT modulator: -60*

How did CC(=O)NC(c1ccco1)c1cc(Cl)c2ccc(N(C)C)nc2c1O (stereo unspecified) do in these assays?
Tb PFK block: -10%; Chronic BCR inh: -27%

How did CCN(CC)C(=O)[C@H]1C[C@H](CC(=O)NC(C)(C)C)C(=O)N2CCc3c([nH]c4cc(-c5ccco5)ccc34)[C@]12C do in these assays?
Tb PFK block: 0%; TCR activator: -2%[46.1 µM]; Chronic BCR inh: -1%; S-ASM inh: -11%; CCT modulator: 1

What do the screens show for `O=C(Nc1ccc(Cl)c(Cl)c1)c1ccccc1`?
Tb PFK block: inconclusive; TCR activator: 1%; Chronic BCR inh: -15%; S-ASM inh: -1%; CCT modulator: -50*

How did CCOC(=O)C1=C(C)NC(C)=C(C(=O)OCC)C1c1ccc(O)cc1 do in these assays?
Tb PFK block: -1%; TCR activator: -2%; Chronic BCR inh: inconclusive; S-ASM inh: 84%; CCT modulator: -2
